Test results reported in PubChem BioAssay AID2016 (NMMLSC, 2009).
Hit rate of the full screen: of about 330,000 compounds, about 1,700 (0.52%) were called active.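 How the source made its calls: active means GFP response versus DMSO above a set limit, roughly screen mean plus 3 SD (cut at about 180% in these data); inconclusive means fewer than 70 cells counted for a yeast strain; inactive means the rest.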 Shown is part of a subset that was picked to be rich in actives.

Assay: modulators of MEP2-GFP levels in yeast, primary screen, S. cerevisiae, multiplex flow cytometry, MLPCN library (AID 2016);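 further: median GFP fluorescence of the barcode-gated MEP2-GFP cells per well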
Settings: S. cerevisiae MEP2-GFP strain, 3 h, at 10 µM, active compounds read high

Structure (SMILES)	GFP response vs DMSO
NCCc1c[nH]c2ccc(O)cc12	206% [may fluoresce violet] (active)
C/C(CCc1c[nH]c2ccccc12)=N\O	105% (inactive)
Cc1cccc2c(CCN)c[nH]c12	105% (inactive)
COC1=CC=C2[C@H]3Cc4ccc(OC)c5c4[C@@]2(CCN3C)C1O5 (stereo not given in full)	106% (inactive)
CCCOC(=O)C1C2c3ccccc3C(c3ccccc32)C1C(=O)O (stereo not given)	99.1% (inactive)
